Laboratory results taken from PubChem BioAssay (NCI).
The panel holds about 83,000 compounds, 20% with a hit somewhere; the sample as a whole holds those more often.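 The endpoint reported here, percent growth, reads 100 for growth as untreated, 0 for no net growth and -100 for all cells dead.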 Calls of active or inactive are those of the source. Rule for the calls: active = growth percent below 10; inactive = the rest.

These compounds were tested on M14 melanoma (assay: NCI-60 one-dose screen, 48 h (100 = growth as untreated, 0 = no growth, -100 = all killed)). Details: 10 µM unless noted.
`COC(=O)CCSC1=C(C)C(=O)c2ccccc2C1=O` was tested, and the growth was 107% (inactive).
With `CCc1cc(OC(=O)N2CCC(N3CCCCC3)CC2)ccc1Nc1cc(-c2ccc(-n3cccn3)cc2)[nH]n1` the growth was -85.5% (active).
`O=C(Nc1cc(C(F)(F)F)cc(C(F)(F)F)c1)Nc1ccc2oc(=O)ccc2c1` was tested, and the growth was 18.1% (inactive).
For `Cc1ccc2c(n1)C(=O)C(Cl)=C(Nc1ccc(C(=O)OC(C)(C)C)cc1)C2=O`, the growth was 61.3% [9.25 µM] (inactive).
For `Cc1cc(=O)[nH]c(O)c1C#N`, the growth was 94.4% (inactive).
With `CCN(CC)S(=O)(=O)c1ccc(-c2nc(C(Cl)Cl)nc3cc(C)nn23)cc1` the growth was 4.27% (active).
With `CNC(=O)Nc1ccc(Nc2cc(-c3ccc(-n4cccn4)cc3)[nH]n2)c(C)c1` the growth was 126% (inactive).

What follows are compounds tested on HCT-15 colon in the same assay as above. Details: 10 µM unless noted.
For `CNc1sc(S(=O)(=O)NC)nc1S(=O)(=O)c1ccc(C)cc1`, the growth was 94.2% (inactive).
`COc1cccc(N2CCN(C3=C(Cl)C(=O)c4ncccc4C3=O)CC2)c1` was tested, and the growth was 42.3% (inactive).
With `O=C1[C@@H]2Cc3c([nH]c4ccccc34)[C@@H](c3ccc(Cl)cc3)N2C(=O)CN1C1CCN(Cc2ccccc2)CC1` the growth was 34.1% (inactive).
For `CC(=O)OCCCCN1C=C/C(=C\C(=O)n2ccc3ccccc32)c2ccccc21`, the growth was 101% (inactive).
For `CN1CCN(c2ccc(Nc3nc(NCCNS(=O)(=O)c4ccc5ccccc5c4)c4sccc4n3)cc2)CC1`, the growth was 7.96% (active).
`CC1=C(C)C(=O)C(Nc2ccc3c(c2)OCCO3)=C(Br)C1=O` was tested, and the growth was 98.1% (inactive).
`C=C(C)[C@@H]1CC[C@]2(C(=O)NC3CCCCC3)CC[C@]3(C)[C@H](CC[C@@H]4[C@@]5(C)CC[C@H](N)C(C)(C)[C@@H]5CC[C@]43C)[C@@H]12` was tested, and the growth was 39% (inactive).
For `CCOC(=O)c1c(NC(=O)c2ccc(C(F)(F)F)cc2)sc2c3c(ccc12)OCN(C)C3`, the growth was -38.2% (active).
With `C#CCN(C)CCCOc1ccc(NCc2ccc(/C=C/C(=O)NO)cc2)cc1Cl` the growth was 8.05% (active).
With `COc1cc(/C=N\NC(=O)c2ccc3nc(-c4ccc(Br)cc4)[nH]c3c2)cc(OC)c1OC` the growth was 79.4% (inactive).
For `C=C1CCc2nc(SCC(=O)O)ccc2N1`, the growth was 99.1% (inactive).
For `CN1CCC[C@]2(C)[C@H]3CC[C@@H]4[C@@H]5[C@H]6OC[C@@]5(CCC6(C)C)CC[C@@]4(C)[C@]3(C)CC[C@H]2C1(C)C`, the growth was 24.4% (inactive).
`C=C(C=O)[C@@H]1CC[C@]2(C(=O)O)CC[C@]3(C)C(CC[C@@H]4[C@@](C)(CCC#N)[C@H](C(=C)C=O)CC[C@]43C)[C@@H]12` (some centres not stated) was tested, and the growth was 4.88% (active).
For `NCCNC(=O)c1cccc(COc2ccccc2NC(=O)c2cc(Cl)c(Cl)[nH]2)c1`, the growth was 94.3% (inactive).
`COc1ccc(C2c3[nH]c4ccc(Cl)cc4c3CCN2c2oc(CO)nc2C#N)cc1` (configuration not stated) was tested, and the growth was 22.2% (inactive).
For `CN(C)c1ccc(-c2cc(-c3c[nH]c4ccccc34)nc(N)c2C#N)cc1`, the growth was 11.9% (inactive).
For `COc1ccccc1/C=C1\Oc2ccc(O)c(O)c2C1=O`, the growth was 77.5% (inactive).
With `CCCCCc1ccc(S(=O)(=O)Nc2cc(-c3csc(N)n3)ccc2OC)cc1` the growth was 81.8% (inactive).
For `O=C(O)c1ccc(-n2c(=O)n(-c3cccc(C(F)(F)F)c3)c(=O)c3cc(-c4ccc(F)cc4F)ccc32)cc1`, the growth was 10.4% (inactive).
With `Nn1c(=O)n(-c2cccc(C(F)(F)F)c2)c(=O)c2cc(-c3ccc(F)cc3F)ccc21` the growth was 10.6% (inactive).
In the case of `CCCCN1C(=O)/C(=c2\sc3n(c2=O)C2C(NN=3)N(CC)C(=O)N2CC)c2cc(C)ccc21` (configuration not stated), the growth is reported as 86.2% (inactive).
With `CC(C)[C@H]1c2[nH]c3ccccc3c2C[C@H]2C(=O)N(CCCCCCC(=O)NO)CC(=O)N12` the growth was 97.5% (inactive).
`O=C(N/N=C\c1ccc(F)cc1)c1ccc2nc(-c3ccc(Br)cc3)[nH]c2c1` was tested, and the growth was 22.2% (inactive).
`NC1[C@H]2CN(c3cnc(C(=O)Nc4cc(F)cc5cccnc45)cn3)C[C@@H]12` (some centres not stated) was tested, and the growth was 32.2% (inactive).
In the case of `Cc1ccsc1[C@H]1c2[nH]c3ccccc3c2C[C@H]2C(=O)N(CCCCCCC(=O)NO)CC(=O)N12`, the growth is reported as 99.1% (inactive).
For `CC(=O)N(O)CCCCCNC(=O)CCC(=O)N(O)CCCCCNC(=O)CCC(=O)N(O)CCCCCN(CCCCCCCCCC[P+](c1ccccc1)(c1ccccc1)c1ccccc1)CCCCCCCCCC[P+](c1ccccc1)(c1ccccc1)c1ccccc1`, the growth was 51.1% (inactive).
With `O=c1nc(Nc2ccc([N+](=O)[O-])cc2O)sc2ccccc12` the growth was 26.6% (inactive).
With `Cc1cc2nc(C(Cl)Cl)nc(-c3ccc(S(=O)(=O)N(C)C)cc3)n2n1` the growth was 5.58% (active).
With `C/C(CC1(O)C(=O)Nc2ccccc21)=N\O` (configuration not stated) the growth was 95.4% (inactive).
In the case of `C[C@]12CC[C@H]3[C@@H](CC=C4C[C@@H](O)CC[C@@]43C)[C@@H]1CC[C@@H]2[C@](C)(O)CCc1cccnc1`, the growth is reported as 70.2% (inactive).
In the case of `O=C(CSc1nnc(-c2cccs2)n1-c1ccccc1)Nc1ccccc1F`, the growth is reported as 52.7% (inactive).
`CC(=C(c1ccc(OCCCN(C)C)cc1)c1ccc(OCCCN(C)C)cc1)c1ccc(Cl)cc1` was tested, and the growth was 41.6% (inactive).
For `O=C(CSc1nc2ccccc2c(=O)n1-c1ccc(Cl)c(Cl)c1)Nc1ccc(S(=O)(=O)Nc2ccc(Cl)nn2)cc1`, the growth was 99.5% (inactive).
`COC(=O)CCSC1=C(C)C(=O)c2ccccc2C1=O` was tested, and the growth was 58.5% (inactive).
With `CCc1cc(OC(=O)N2CCC(N3CCCCC3)CC2)ccc1Nc1cc(-c2ccc(-n3cccn3)cc2)[nH]n1` the growth was -44.6% (active).
For `O=C(Nc1cc(C(F)(F)F)cc(C(F)(F)F)c1)Nc1ccc2oc(=O)ccc2c1`, the growth was 10.5% (inactive).
`Cc1ccc2c(n1)C(=O)C(Cl)=C(Nc1ccc(C(=O)OC(C)(C)C)cc1)C2=O` was tested, and the growth was -43.9% [9.25 µM] (active).
In the case of `Cc1cc(=O)[nH]c(O)c1C#N`, the growth is reported as 103% (inactive).
For `CCN(CC)S(=O)(=O)c1ccc(-c2nc(C(Cl)Cl)nc3cc(C)nn23)cc1`, the growth was 1.86% (active).
With `CNC(=O)Nc1ccc(Nc2cc(-c3ccc(-n4cccn4)cc3)[nH]n2)c(C)c1` the growth was 103% (inactive).
